# From PubChem BioAssay (NCATS)
# Records with an inconclusive call do not appear. Values without a mark were called inactive. The call rests on the fitted dose curve; in most records, active means well fitted inhibition curve with a large enough effect; inconclusive means small, poorly fitted or top-dose-only effect; inactive means flat fitted curve, though single readings scatter.
# Target: Calcium and integrin-binding protein 1 (Homo sapiens) (UniProt Q99828)
# Assay: Primary qHTS for Identification of Calcium Integrin Binding Protein 1 (CIB1) Competitor (AID 1508620); further: top concentration of the series differs between compounds
# Conditions: CIB1-GST / FITC-alphaIIb peptide fluorescence polarization; series mostly up to 57.7 µM; activity change, negative = inhibition: at the top concentration
# In short: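 Fluorescence polarization competition: GST-tagged CIB1 (1 uM final) preincubated with compound 15 min at room temperature, then FITC-labelled alphaIIb peptide (100 nM final) added. After 15 min at room temperature, polarization read at Ex 480/Em 540.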
# On the % scale 0 is the no-effect control and ±100 the full control effect.
# Chain of Calcium and integrin-binding protein 1 (Homo sapiens) (Q99828 whole entry, looked up): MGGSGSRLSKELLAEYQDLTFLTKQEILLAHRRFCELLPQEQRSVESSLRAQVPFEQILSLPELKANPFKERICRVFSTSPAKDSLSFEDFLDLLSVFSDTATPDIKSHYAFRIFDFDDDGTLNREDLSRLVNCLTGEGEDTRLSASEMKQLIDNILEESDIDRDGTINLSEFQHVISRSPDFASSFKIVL
row,SMILES,"activity change, negative = inhibition"
1,O=[N+]([O-])c1cc([N+](=O)[O-])c2ccccc2c1,-18.4% [at 228 µM]
2,C=CCC1=C(C)C(OC(=O)C2C(C=C(C)C)C2(C)C)CC1=O (stereo unspecified),-6.31% [at 228 µM]
3,CCCCC(CC)COC(=O)c1ccccc1C(=O)OCC(CC)CCCC (stereo unspecified),5.34% [at 228 µM]
4,CC(O)CN1CCN(CC(=O)[O-])CCN(CC(=O)[O-])CCN(CC(=O)[O-])CC1.[Gd+3] (stereo unspecified),-3.87% [at 114 µM]
5,CCOP(=O)(NC(C)C)Oc1ccc(SC)c(C)c1 (stereo unspecified),1.63% [at 228 µM]
6,O=C(O)COc1nc(Cl)c(Cl)cc1Cl,-4.21% [at 228 µM]
7,Nc1ccc(Sc2ccc(N)cc2)cc1,-9.52% [at 228 µM]
8,CC1(C)CC/C(=C/c2ccc(Cl)cc2)C1(O)Cn1cncn1 (stereo unspecified),-13.6% [at 228 µM]
9,O=S(=O)(O)C(F)(F)C(F)(F)C(F)(F)C(F)(F)F,-2.87% [at 228 µM]
10,CCCCOC(=O)c1ccccc1C(=O)OCc1ccccc1,4.33% [at 228 µM]
11,O=C(Nc1ccccc1-c1ccc(Cl)cc1)c1cccnc1Cl,1.54% [at 228 µM]
12,ClC1=C(Cl)[C@]2(Cl)[C@@H]3[C@@H]4C[C@@H]([C@H]5O[C@@H]45)[C@@H]3[C@@]1(Cl)C2(Cl)Cl,-23.1% [at 228 µM]
13,CC(C)(C)NC[C@H](O)c1ccc(O)cc1Cl,-4.38% [at 114 µM]
14,CCO/N=C(\CC)C1=C(O)CC(c2c(C)cc(C)cc2C)CC1=O (stereo unspecified),-6.75% [at 228 µM]
15,O=C(O)c1cc(Oc2ccc(C(F)(F)F)cc2Cl)ccc1[N+](=O)[O-],6.78% [at 114 µM]
16,COc1ccc(C(c2ccc(OC)cc2)C(Cl)(Cl)Cl)cc1,2.57% [at 228 µM]
17,Fc1cc(Br)ccc1CBr,0.615% [at 114 µM]
18,Nc1ccc([N+](=O)[O-])cc1,3.51% [at 228 µM]
19,CC(C)(C)C(O)C(Oc1ccc(Cl)cc1)n1cncn1 (stereo unspecified),-6.53% [at 228 µM]
20,O=C(O)C(Cl)Cl,6.47% [at 114 µM]
21,O=[N+]([O-])c1c2ccccc2cc2ccccc12,-6.19% [at 228 µM]
